Reference: PubChem BioAssay
Inconclusive results are not listed. Values without a mark were called inactive. The source made the active and inactive calls.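 The calls were made as follows: active = cell viability at or below a set limit in both duplicate runs, the limit being the all-compound median minus 4 SD (cut at about 23% in these data, passing the limit was not always enough); inconclusive = no clear call, values can overlap the other calls; inactive = the rest.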

Assay: viability of HCT116 without oncogenic beta-catenin – human colon tumor cells, pilot screen (AID 823);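 also: 0% = wells killed by 20 µM Hyamine and 100% = untreated DMSO cell wells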
Details: HCT116 beta-catenin knockout viability, CellTiter-Glo, 60 h; at 10 µM; active compounds read low

Structure (SMILES) | viability
Cc1oc(-c2cccs2)nc1CS(=O)CC(=O)NCCc1ccccc1 (stereo not given) | 86.1%
CCN(CC)C(=O)C1CCCN(C/C=C/c2ccccc2)C1 (stereo not given) | 84.9%
c1ccc(Cn2c(CSc3nnnn3-c3ccccc3)nc3ccccc32)cc1 | 96.3%
COc1ccc(-c2cn3c(C)c(C(=O)NC(C)(C)C)sc3n2)cc1 | 81.5%
C/C=C/Cn1c(N(C)Cc2ccccc2)nc2c1c(=O)[nH]c(=O)n2C | 102%
CCC1CC(C)(C(=O)Nc2ccc(S(N)(=O)=O)cc2)OC1=O (stereo not given) | 102%
Cc1cccn2cc(-c3ccc(F)cc3)nc12 | 87.2%
CC1CCCCN1C(=O)c1ccccc1NC(=O)c1ccco1 (stereo not given) | 94.7%
COCCNS(=O)(=O)c1ccc(C2CNC(=O)C2)cc1 (stereo not given) | 110%
COc1cccc(OCC(=O)N(Cc2nc(-c3ccc(Cl)cc3)no2)C(C)C)c1 | 91%
COC(=O)C1C(=O)c2c([nH]c(C(=O)OC3CCCC3C)c2C)CC1C (stereo not given) | 81.2%
O=C(Cn1c(S(=O)(=O)Cc2ccccc2)nc2ccccc21)N1CCCCC1 | 107%
COc1ccc(Cl)cc1NC(=O)CSc1nnc(Cn2c(=O)sc3ccccc32)n1C | 96.6%
Cc1cc(C)c(C)c(OCC(=O)NCCN(C)C)c1 | 91%
COC(=O)c1ccc(C2C(C(C)=O)=C(C)Nc3ncnn32)cc1 (stereo not given) | 108%
CCOC(=O)Cn1c(=O)oc2cc(S(=O)(=O)Nc3c(C)cc(C)cc3C)ccc21 | 94.5%
CC(c1ccccc1)C(CC(=O)O)C(=O)NC1CCCCC1 (stereo not given) | 98.2%
Cc1cc(C2N=C(N)Nc3nc4ccccc4n32)c(C)n1-c1ccccc1Cl (stereo not given) | 9.19% (active)
CCOCCn1c(SCCc2ccccc2)nc2c1c(=O)[nH]c(=O)n2C | 98.8%
CSc1ccc(S(=O)(=O)N2CCN(Cc3ccc4c(c3)OCO4)CC2)cc1 | 88.1%

Structure (SMILES) | viability
CC(=O)N1C(C(=O)O)CSC1c1ccc(C)cc1 (stereo not given) | 95.3%
Cc1cc(=O)[nH]c(SCc2cc(Cl)ccc2OC(F)F)n1 | 98.2%
C=CCn1c(=NC(=O)C2CC2)sc2cc(NC(C)=O)ccc21 | 95.7%
O=C(O)c1ccc(-n2nnnc2SCc2ccccc2F)cc1 | 105%
O=C(O)C1(P(=O)(c2ccccc2)c2ccccc2)CCC1 | 99.6%
CCOC(=O)C1=C(C)NC(=O)NC1c1ccc(C)o1 (stereo not given) | 105%
O=C1c2ccccc2-c2ncnc3c(N4CCOCC4)cc(N4CCOCC4)c1c23 | 79.2%
CCCC(=O)Nc1nnc(-c2ccc(Cl)s2)o1 | 95.6%
O=C(COc1ccccc1)Nc1ccc(S(=O)(=O)N2CCCC2)cc1 | 99.5%
COc1cccc(N2CCN(C(=O)CN(C)S(=O)(=O)c3ccc4c(c3)CCC(=O)N4)CC2)c1 | 87.6%
CC(C)(C)c1ccc(-c2cc(N)n[nH]2)cc1 | 95.5%
CCCOC(=O)c1ccc(-n2nnnc2SCC(=O)N2CCCCC2)cc1 | 80.3%
CCOc1ccc(-c2cc(CCCC(=O)NCc3ccco3)no2)cc1 | 86.5%
Nc1nnc(N2CCc3ccccc32)s1 | 105%
O=C(NC1CCN(Cc2ccccc2)CC1)C1CCN(c2nnc(-n3cccc3)s2)CC1 | 82.2%
CCn1c(C(C)NC(=O)Cc2ccccc2)nc2ccccc21 (stereo not given) | 99.6%
CC1(C)Cc2c(C#N)c(NC3CCCCC3)nc(-c3ccco3)c2CO1 | 80.3%
O=C(NCc1ccc(F)cc1)c1cnc2n(c1=O)CCS2 | 101%
Cc1sc2nc(SCC(=O)N3CCCC3)[nH]c(=O)c2c1C | 104%
CC1Cc2nc(SCC(=O)N3CCOCC3)n(-c3ccccc3)c(=O)c2S1 (stereo not given) | 111%
